A selection: hits, their analogues and other compounds. The true share with any hit is near 11%.
FLuc inh: blocks purified firefly luciferase enzyme activity. P08659. purified P. pyralis luciferase, luminescence, biochemical. Potency, µM (doses to about 115 µM), actives largely listed as inhibitors. 2.5% of 76,000 active. AID 1347043; also: % is scaled to controls: 0 for no effect and ±100 for the full control effect; nearly all actives have a fitted effect of over 65% in size
Target sequence (P08659 whole entry, looked up): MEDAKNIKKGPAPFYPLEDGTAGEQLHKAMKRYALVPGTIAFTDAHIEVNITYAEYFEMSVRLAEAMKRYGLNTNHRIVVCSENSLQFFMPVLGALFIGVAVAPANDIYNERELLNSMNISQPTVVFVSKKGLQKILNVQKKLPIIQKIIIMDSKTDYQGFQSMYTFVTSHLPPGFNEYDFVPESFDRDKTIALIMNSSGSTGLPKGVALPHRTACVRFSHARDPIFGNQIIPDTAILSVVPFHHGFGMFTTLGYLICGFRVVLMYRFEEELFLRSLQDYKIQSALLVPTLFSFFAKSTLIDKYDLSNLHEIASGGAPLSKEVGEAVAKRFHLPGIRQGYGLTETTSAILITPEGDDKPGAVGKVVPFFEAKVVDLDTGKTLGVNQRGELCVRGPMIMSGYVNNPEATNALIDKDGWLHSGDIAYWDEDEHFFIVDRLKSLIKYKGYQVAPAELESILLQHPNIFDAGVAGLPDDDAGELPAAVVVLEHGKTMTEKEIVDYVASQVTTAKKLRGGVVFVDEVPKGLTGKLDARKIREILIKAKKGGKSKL
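Inhibitors were tested against purified firefly luciferase in a biochemical, low-substrate format (both substrates at 10uM) and luminescence measured with a CCD imager.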
HEK cytotox: cytotoxic compounds in HEK 293 cells; HEK 293 viability, ATP luminescence (CellTiter-Glo), 48-72 h; AID 1345083; Potency, µM (highest dose often 115 µM), for the others: at the highest dose activity change, negative = cytotoxicity, most hits filed as inhibitors; 6.6% of 94,000 active; also: % is scaled to controls: 0 for no effect and ±100 for the full control effect; nearly all actives have a fitted effect of over 60% in size
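HEK 293 cells at 250 cells/well were exposed to compounds by pintool transfer for 48 or 72 hr at 37 degree Celsius, 5% CO2. Viability was read as ATP-coupled luminescence with CellTiter-Glo after 10 min at room temperature.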
3T3 cytotox: NIH 3T3 cell cytotoxicity | AID 1345082 | 4.3% of 94,000 active | NIH 3T3 viability, CellTiter-Glo ATP luminescence, 48-72 h | Potency, µM (top dose mostly 96.7 µM), for the others: at the top dose activity change, negative = cytotoxicity, hits mostly inhibitors; also: % is scaled to controls: 0 for no effect and ±100 for the full control effect; nearly all actives have a fitted effect of over 55% in size
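NIH 3T3 cells at 400 cells/well received 23 nL of compound by pintool and were incubated 48 or 72 h at 37 °C. Viability was read as ATP-coupled CellTiter-Glo luminescence.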
NPR1 antag: blocks ANP-stimulated signaling of human Npr1 receptor; 1.6% of 76,000 active; HEK293 hNpr1 GloSensor cGMP, ANP-stimulated luminescence; Potency, µM (titrated, usually from 46.3 µM), for the others: top-dose activity change, negative = inhibition, hits mostly inhibitors; AID 1347048; P16066; calls by dose curve; also: % is scaled to controls: 0 for no effect and ±100 for the full control effect; nearly all actives have a fitted effect of over 60% in size
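Compound pre-incubated 30 min at room temperature on GloSensor-loaded HEK293 cells stably carrying hNpr1 and the pGS-40F cGMP biosensor. Stimulation uses hNppA at 0.1 nM final; luminescence is taken at baseline and 20 min post-agonist.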
Npr1 antag conf: confirmation of human Npr1 natriuretic peptide receptor antagonists. AID 1347044. 76% of 1,400 active. HEK293 hNpr1 cGMP GloSensor luminescence, ANP-stimulated. Potency, µM (series often up to 57.6 µM), for the others: at the top dose activity change, negative = inhibition, usual class: inhibitors. shares compounds with NPR1 antag; calls by dose curve; also: nearly all actives have a fitted effect of over 70% in size
Npr2 selectivity: antagonizes human Npr2, subtype selectivity check; shares compounds with NPR1 antag; HEK293 hNpr2 GloSensor cGMP luminescence, CNP-stimulated; Potency, µM (top dose mostly 57.6 µM), for the others: at the top dose activity change, negative = inhibition, hits mostly inhibitors; 67% of 1,400 active; AID 1347046; calls by dose curve; also: nearly all actives have a fitted effect of over 70% in size
FLuc inh counter: inhibits firefly luciferase, false Npr1 antagonist flag. purified FLuc enzyme, luminescence, Km substrate. 0.7% of 1,400 active. Potency, µM (doses to about 57.6 µM), for the others: at the highest dose activity change, negative = inhibition, most hits filed as inhibitors. AID 1347047. shares compounds with NPR1 antag; also: 0% is about no effect
GloSensor ctrl: control cell line activity, Npr1 antagonist counter-screen. shares compounds with NPR1 antag. HEK293 GloSensor cGMP, SNP-stimulated, luminescence. Potency, µM (highest dose often 57.6 µM), for the others: top-dose activity change, negative = inhibition, actives largely listed as inhibitors. 69% of 1,400 active. AID 1347051; calls by dose curve; also: % is scaled to controls: 0 for no effect and ±100 for the full control effect; nearly all actives have a fitted effect of over 70% in size
* hit, by the source's call; i = inactive; ? = inconclusive; / = no result given; [ ] = another dose, or the depositor's remark. Unless noted, calls follow the shape of the dose curve; as a rule, active = well fitted curve in the direction sought with a large enough effect; inconclusive = small, poorly fitted or top-dose-only effect, or another doubt; inactive = no such curve, though single readings can be large; an effect the other way counts as inactive or inconclusive. Potency is read from the fitted curve at half-maximal effect.

SMILES	FLuc inh	HEK cytotox	3T3 cytotox	NPR1 antag	Npr1 antag conf	Npr2 selectivity	FLuc inh counter	GloSensor ctrl
O=C(Cc1c[nH]c2ccccc12)N1CCCN(c2cc(-c3ccc(Br)cc3)[nH]n2)CC1	i	?	35.5µM*	15.8µM*	24.3µM*	27.3µM*	-7.0%	27.3µM*
COc1ccc(C2Cn3nnc(C(=O)N4CCN(C(=O)c5ccc(C)s5)CC4)c3CO2)cc1 (centres undefined)	i	?	?	?	24.3µM*	24.3µM*	0.4%	24.3µM*
Cc1c(-c2ccccc2F)[nH]c2ccc(CNC(=O)CCC3=NNC(=O)CC3)cc12	?	?	?	-2.2%	/	/	/	/
COc1cccc(-c2noc(CC3CCN(C(=O)c4ccc(F)c(F)c4)CC3)n2)c1	i	?	?	6.31µM*	4.85µM*	9.68µM*	0.1%	6.11µM*
COc1cc(Cl)ccc1C(=O)N1CCC(Cc2nc(-c3ccc(F)cc3)no2)CC1	i	?	11.2µM*	5.62µM*	4.85µM*	6.11µM*	0.8%	6.85µM*
Cc1ccc(C(=O)NC2CCCN(c3cc(-c4ccc(F)cc4)[nH]n3)C2)cc1 (centres undefined)	i	?	?	0.5%	/	/	/	/
O=C(NCc1ccccc1F)c1ccc2oc(-c3ccnc(Cl)c3)nc2c1	/	-19.4%[172 µM]	-3.7%[138 µM]	/	/	/	/	/
CCC(=O)N1CCc2c(C(=O)NCc3cc(C)ccc3C)cccc21	i	-29.0%	-10.6%	2.7%	/	/	/	/
COc1ccc(-c2noc(CC3CCN(C(=O)C4(c5ccc(OC)cc5)CC4)CC3)n2)cc1	i	?	?	1.41µM*	2.73µM*	3.43µM*	3.6%	3.06µM*
Cn1nc(C2CCCC2)cc1NC(=O)C(C)(C)C	/	i	-13.4%[138 µM]	/	/	/	/	/
COc1ccc(CN2CCc3nc(C(=O)Nc4ccc(Cl)cc4)oc3CC2)cc1OC	i	?	?	6.31µM*	9.68µM*	10.9µM*	-0.4%	7.69µM*
COc1cc(NC(=O)Cn2c(N3CCC(C)CC3)nc(C)cc2=O)cc(OC)c1	i	?	?	6.31µM*	9.68µM*	12.2µM*	2.6%	6.85µM*
COc1ccc(CNC[C@H]2Cn3c(-c4ccc(Cl)cc4)cnc3CO2)cn1	i	?	?	-19.9%[70.6 µM]	/	/	/	/
O=C(c1ccc(F)cc1)N1CC(=O)N(C2CCC2)CC(O)C1 (centres undefined)	/	-12.7%	?	/	/	/	/	/
CC1=NS(=O)(=O)N(C)C=C1C(=O)OCc1noc(-c2ccccc2C)n1	i	?	?	10µM*	10.9µM*	17.2µM*	-11.3%	10.9µM*
CC(C)(C(=O)NCCC1COc2ccccc2O1)N1CCOCC1 (centres undefined)	i	-9.3%	0.4%	-2.1%	/	/	/	/
CCC(C)NC(=O)C1CCN(C(=O)c2nnn3c2COC(c2ccc(C)cc2)C3)CC1 (centres undefined)	?	-3.8%	-16.5%	-2.2%	/	/	/	/
O=C(c1cc(Cl)ccc1F)N1CCN(C(=O)c2nnn3c2COC(c2ccccc2)C3)CC1 (centres undefined)	i	?	-27.0%	?	24.3µM*	?	-0.4%	?
CC1=NS(=O)(=O)N(C)C=C1C(=O)OCc1noc(-c2ccccc2F)n1	i	-32.2%	?	11.2µM*	19.3µM*	17.2µM*	-13.0%	13.7µM*
Cc1cc(C(=O)NCc2cccs2)c2c(C3CCCNC3)noc2n1 (centres undefined)	/	-5.0%	-3.5%	/	/	/	/	/

Screening data deposited in PubChem by National Center for Advancing Translational Sciences (NCATS).
